“And” between values parts separate entries of the source, which are not always exact repeats. Equal values may be shown once. Results filed as inconclusive are left out. The source made the active and inactive calls. Unless noted, calls follow the shape of the dose curve; as a rule, active = well fitted curve in the direction sought with a large enough effect; inconclusive = small, poorly fitted or top-dose-only effect, or another doubt; inactive = no such curve, though single readings can be large; an effect the other way counts as inactive or inconclusive.
What was measured:
[1] = Cell Viability - Renal Proximal Tubule (AID 545); conditions: renal proximal tubule cells viability, primary cells of rat origin; at 91.7 µM (top of the series);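 also: cells exposed to compound for 40 hours; nearly all actives have a fitted effect of over 40% in size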
How it was run: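 Rat kidney proximal tubule cells, freshly isolated; 1000 cells/well, 5 hr settle, compound 40 hr 37 °C. CellTiter-Glo 20 min RT, luminescence read. AC50 by standard Hill fit.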

[2] = Cellular Toxicity (caspase-3) Jurkat (AID 655); conditions: Jurkat caspase-3 activation, luminescence, DMSO = 0%, tamoxifen = 100%; at 92.2 µM (top of the series);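 also: cells exposed to compound for 16 h at 37 °C before reading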
How it was run: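 Luminescent caspase-3/7 readout (aminoluciferin substrate cleavage) in human T-cell leukemia Jurkat cells after 16 hr compound exposure. Concentration-response normalized to DMSO and 100 uM tamoxifen; AC50 by standard Hill equation.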

[3] = Cell Viability - LYMP2-001 (AID 921);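 also: 0% = DMSO only and full inhibition = tetraoctylammonium bromide control wells; nearly all actives have a fitted effect of over 70% in size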
How it was run: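 CellTiter-Glo luminescence (intracellular ATP) after 24 hr compound exposure at 37 C, 2500 lymphoblastoid cells/well in complete medium. AC50 fitted with standard Hill equation; tetraoctylammonium bromide positive control.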

[4] = Cell Viability - LYMP1-003 - Assay at 24 hr (AID 963);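 also: plate controls were DMSO only for no effect and tetraoctylammonium bromide positive control for full effect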
How it was run: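 Human lymphoblastoid LYMP1-003 cells, 2500/well, treated 24 h at 37 C in complete medium. Viability read as intracellular ATP by CellTiter-Glo luminescence after 30 min at room temperature; AC50 from Hill-equation fits of qHTS concentration-response.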

[5] = Cell Viability - LYMP2-004 (AID 966); also: nearly all actives have a fitted effect of over 65% in size; also: potency is read from the fitted curve at half-maximal effect;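 as to activity change, negative = cytotoxicity: plate controls were DMSO only for no effect and tetraoctylammonium bromide control for full effect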
How it was run: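 Lymphoblastoid LYMP2-004 cells, 2500 per well, were preincubated for 5 hr and then treated with compound for 24 h at 37 C in complete medium. Viability was read as cellular ATP by CellTiter-Glo luminescence, and AC50 values were taken from Hill fits to concentration-response data.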

[6] = Cell Viability - LYMP2-005 (AID 967); also: potency is read from the fitted curve at half-maximal effect
How it was run: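 Steps: seed 2500 LYMP2-005 cells/well, incubate 5 h at 37 C, add compound, incubate 24 h at 37 C, add CellTiter-Glo, wait 30 min at RT, read luminescence. Concentration-response data fitted to Hill equation for AC50.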

[7] = Cell Viability - LYMP2-019 (AID 973); also: nearly all actives have a fitted effect of over 55% in size; also: potency is read from the fitted curve at half-maximal effect;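 as to activity change, negative = cytotoxicity: 0% = DMSO alone and full effect = 92 µM tetraoctylammonium bromide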
How it was run: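 Human lymphoblastoid LYMP2-019 cells (2500/well) preincubated 5 h at 37 C, then treated 24 h at 37 C in complete medium. Viability by CellTiter-Glo ATP luminescence after 30 min at room temperature; AC50 from Hill fits.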

[8] = Cell Viability - LYMP2-021 (AID 974);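 also: compound exposure lasts 24 hours at 37 °C; nearly all actives have a fitted effect of over 55% in size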; also: potency is read from the fitted curve at half-maximal effect; as to activity change, negative = cytotoxicity: % is scaled to controls: 0 for no effect and ±100 for the full control effect
How it was run: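 Human lymphoblastoid LYMP2-021 cells, 2500/well in complete medium, treated 24 hours at 37 C. Intracellular ATP by CellTiter-Glo luminescence (30 min, RT); AC50 from Hill fits of concentration-response.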

[9] = Cell Viability - LYMP2-023 (AID 975); also: nearly all actives have a fitted effect of over 55% in size; also: potency is read from the fitted curve at half-maximal effect;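 as to activity change, negative = cytotoxicity: cellular ATP measured by luciferase luminescence as viability proxy; plate controls were DMSO only for no effect and 92 µM tetraoctylammonium bromide control for full effect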
How it was run: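 LYMP2-023 human lymphoblastoid cells, 2500/well, preincubated 5 hr at 37 C, then compound-treated 24 hr at 37 C in complete medium. CellTiter-Glo luminescence (ATP) after 30 min at room temperature; AC50 from Hill-equation fits; tetraoctylammonium bromide positive control.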

[10] = Cell Viability - LYMP2-025 (AID 976); also: potency is read from the fitted curve at half-maximal effect;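 as to activity change, negative = cytotoxicity: plate controls were DMSO only for no effect and tetraoctylammonium bromide control for full effect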
How it was run: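 Human lymphoblastoid LYMP2-025 cells, 2500/well, exposed 24 h at 37 C in complete medium in 1536-well qHTS. Viability as cellular ATP by CellTiter-Glo luminescence; AC50 from Hill fits of concentration-response data.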

[11] = Cell Viability - LYMP2-002 (AID 977);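 also: compound exposure lasted 24 h at 37 °C; plate controls were DMSO only for no effect and 92 µM tetraoctylammonium bromide for full effect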
How it was run: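 Human lymphoblastoid LYMP2-002 cells, 2500 per well, exposed to compounds for 24 h at 37 C in complete medium; viability read as intracellular ATP by CellTiter-Glo luminescence, AC50 from Hill fits.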

[12] = Cell Viability - LYMP2-006 (AID 978); also: % is scaled to controls: 0 for no effect and ±100 for the full control effect; nearly all actives have a fitted effect of over 60% in size
How it was run: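 qHTS, 1536-well; 2500 cells/well, 5 hr 37 C; cpd 24 hr 37 C; CellTiter-Glo 30 min RT; luminescence. Tetraoctylammonium bromide pos. ctrl. AC50 via Hill eqn.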

[13] = Cell Viability - LYMP2-014 (AID 983); also: nearly all actives have a fitted effect of over 50% in size; also: potency is read from the fitted curve at half-maximal effect;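 as to activity change, negative = cytotoxicity: plate controls were DMSO only for no effect and 92 µM tetraoctylammonium bromide for full effect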
How it was run: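 LYMP2-014 human lymphoblastoid cells, 2500/well, treated 24 h at 37 C in complete medium; viability by CellTiter-Glo ATP luminescence after 30 min at room temperature. AC50 from Hill fits of qHTS concentration-response; tetraoctylammonium bromide positive control.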

[14] = Cell Viability - LYMP2-016 (AID 984); also: % is scaled to controls: 0 for no effect and ±100 for the full control effect; nearly all actives have a fitted effect of over 55% in size
How it was run: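 qHTS, 1536-well: 2500 LYMP2-016 cells/well, 5 hr 37 C, compound added, 24 hr 37 C, CellTiter-Glo 30 min RT, luminescence. Tetraoctylammonium bromide positive control. AC50 via Hill fit.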

[15] = Cell Viability - LYMP2-026 (AID 989); also: nearly all actives have a fitted effect of over 50% in size; also: potency is read from the fitted curve at half-maximal effect
How it was run: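 Human lymphoblastoid LYMP2-026 cells, 2500/well, exposed to compound 24 h at 37 C in complete medium. Viability as intracellular ATP by CellTiter-Glo luminescence; AC50 from Hill fits of qHTS concentration-response.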

[16] = Cell Viability - LYMP1-002 - Assay at 24 hr (AID 993); also: potency is read from the fitted curve at half-maximal effect; as to activity change, negative = cytotoxicity: % is scaled to controls: 0 for no effect and ±100 for the full control effect
How it was run: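 Human lymphoblastoid LYMP1-002 cells (2500/well) treated 24 h at 37 °C; viability as intracellular ATP by CellTiter-Glo luminescence. Tetraoctylammonium bromide as positive control; AC50 from Hill-equation fits of qHTS concentration-response.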

[17] = molecular target: Thyroid hormone receptor beta (Homo sapiens) (UniProt P10828); assay: qHTS assay for small molecule agonists of thyroid hormone receptor beta signaling (AID 588545; calls by dose curve)
How it was run: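 Agonist-mode beta-lactamase reporter assay, HEK 293 cells, 2% charcoal/dextran FBS; cells plated 4 hrs, compound 18 hrs at 37 C, CCF4 2 hrs RT. Normalized to 10 nM T3 (100%) and DMSO (0%); Hill fit gives EC50, efficacy.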

[18] = molecular target: Retinoic acid receptor RXR-alpha (Homo sapiens) (UniProt P19793); assay: qHTS assay for small molecule antagonists of retinoid X receptor alpha signaling (AID 588546; active = well fitted inhibition curve with a large enough effect in the signal ratio, with a control signal flat, not every such curve was filed as active; the % refers to the signal ratio;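 also: cells stimulated with 9-cis-retinoic acid as agonist; % is scaled to controls: 0 for no effect and ±100 for the full control effect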); conditions: HEK293T RXRa-UAS-bla, beta-lactamase ratio, antagonist mode
How it was run: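 Beta-lactamase reporter inhibition, read as CCF4 fluorescence ratio (ex 405, em 460/530 nm) after 2 h at RT. HEK293T UAS-bla cells, 2500/well, were stimulated with 9-cis-RA at 500 or 100 nM final alongside test compound for 18 h at 37 C.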

[19] = molecular target: Voltage-gated inwardly rectifying potassium channel KCNH2 (Homo sapiens) (UniProt Q12809); assay: qHTS Assay for Small Molecule Inhibitors of the Human hERG Channel Activity (AID 588834);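 also: top concentration of the series differs between compounds; % is scaled to controls: 0 for no effect and ±100 for the full control effect; lower thallium flux fluorescence means stronger hERG block; nearly all actives have a fitted effect of over 50% in size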
How it was run: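 Concentration-response qHTS measuring drop in thallium-sensitive dye signal. U2OS cells carrying BacMam hERG; compound exposure ~10 min, then stimulation buffer and 2 min read at 1 sec intervals.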

[20] = qHTS assay for small molecule agonists of the antioxidant response element (ARE) signaling pathway measured by Nrf2-dependant transcriptional activity - cell viability counter screen (AID 720653; active = well fitted curve in the direction sought with a large enough effect in the repeat runs; an effect the other way counts as inactive or inconclusive; also: potency is read from the fitted curve at half-maximal effect; as to max response: % is scaled to controls: 0 for no effect and ±100 for the full control effect); conditions: ARE-bla HepG2 viability, CellTiter-Glo ATP luminescence, 16 h; max response: hits give low values
How it was run: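 ARE-bla HepG2 cells treated with compounds for 16 h at 37C; this counter screen measures viability as intracellular ATP by CellTiter-Glo luminescence after 30 min at room temperature.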

Sequence of Voltage-gated inwardly rectifying potassium channel KCNH2 (Homo sapiens) (Q12809 whole entry, looked up): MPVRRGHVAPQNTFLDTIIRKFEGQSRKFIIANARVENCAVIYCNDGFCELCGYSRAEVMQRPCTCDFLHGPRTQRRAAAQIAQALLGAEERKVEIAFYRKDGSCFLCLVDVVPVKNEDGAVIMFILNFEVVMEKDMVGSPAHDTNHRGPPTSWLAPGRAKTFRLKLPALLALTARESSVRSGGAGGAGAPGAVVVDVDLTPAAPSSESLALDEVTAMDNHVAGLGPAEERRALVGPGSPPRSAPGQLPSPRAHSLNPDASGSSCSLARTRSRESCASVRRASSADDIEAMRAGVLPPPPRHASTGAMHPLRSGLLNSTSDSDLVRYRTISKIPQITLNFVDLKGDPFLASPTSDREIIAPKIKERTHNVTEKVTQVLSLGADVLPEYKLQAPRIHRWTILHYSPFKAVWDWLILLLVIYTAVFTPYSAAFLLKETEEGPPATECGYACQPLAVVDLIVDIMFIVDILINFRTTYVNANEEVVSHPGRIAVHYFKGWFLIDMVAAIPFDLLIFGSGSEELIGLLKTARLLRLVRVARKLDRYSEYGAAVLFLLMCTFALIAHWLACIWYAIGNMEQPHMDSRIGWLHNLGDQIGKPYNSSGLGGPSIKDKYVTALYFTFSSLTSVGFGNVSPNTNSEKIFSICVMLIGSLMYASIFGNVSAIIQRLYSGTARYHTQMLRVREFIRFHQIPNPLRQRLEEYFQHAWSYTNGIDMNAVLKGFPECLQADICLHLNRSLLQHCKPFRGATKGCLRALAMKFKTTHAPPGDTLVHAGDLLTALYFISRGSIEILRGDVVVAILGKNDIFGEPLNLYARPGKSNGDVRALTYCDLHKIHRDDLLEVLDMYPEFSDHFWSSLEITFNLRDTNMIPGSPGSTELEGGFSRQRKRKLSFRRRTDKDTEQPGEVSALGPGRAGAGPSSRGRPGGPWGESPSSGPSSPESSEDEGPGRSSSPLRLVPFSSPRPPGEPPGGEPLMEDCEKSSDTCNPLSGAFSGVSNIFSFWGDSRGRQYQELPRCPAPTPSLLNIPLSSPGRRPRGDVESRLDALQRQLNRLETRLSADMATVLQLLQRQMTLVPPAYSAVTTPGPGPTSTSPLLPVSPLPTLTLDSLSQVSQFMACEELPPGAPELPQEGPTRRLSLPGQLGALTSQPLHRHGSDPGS
Sequence of Retinoic acid receptor RXR-alpha (Homo sapiens) (P19793 whole entry, looked up): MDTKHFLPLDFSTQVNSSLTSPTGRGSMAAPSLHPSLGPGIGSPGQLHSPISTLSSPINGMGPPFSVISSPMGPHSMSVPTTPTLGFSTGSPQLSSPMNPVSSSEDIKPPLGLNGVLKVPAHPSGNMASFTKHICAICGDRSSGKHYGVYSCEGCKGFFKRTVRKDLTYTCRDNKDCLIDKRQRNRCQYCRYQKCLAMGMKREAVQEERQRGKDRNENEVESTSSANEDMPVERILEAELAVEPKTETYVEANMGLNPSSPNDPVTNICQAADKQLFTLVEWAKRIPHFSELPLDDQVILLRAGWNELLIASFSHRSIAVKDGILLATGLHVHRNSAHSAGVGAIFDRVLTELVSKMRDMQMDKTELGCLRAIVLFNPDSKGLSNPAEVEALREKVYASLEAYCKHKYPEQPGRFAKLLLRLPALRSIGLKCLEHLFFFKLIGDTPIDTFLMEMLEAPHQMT
Sequence of Thyroid hormone receptor beta (Homo sapiens) (P10828 whole entry, looked up): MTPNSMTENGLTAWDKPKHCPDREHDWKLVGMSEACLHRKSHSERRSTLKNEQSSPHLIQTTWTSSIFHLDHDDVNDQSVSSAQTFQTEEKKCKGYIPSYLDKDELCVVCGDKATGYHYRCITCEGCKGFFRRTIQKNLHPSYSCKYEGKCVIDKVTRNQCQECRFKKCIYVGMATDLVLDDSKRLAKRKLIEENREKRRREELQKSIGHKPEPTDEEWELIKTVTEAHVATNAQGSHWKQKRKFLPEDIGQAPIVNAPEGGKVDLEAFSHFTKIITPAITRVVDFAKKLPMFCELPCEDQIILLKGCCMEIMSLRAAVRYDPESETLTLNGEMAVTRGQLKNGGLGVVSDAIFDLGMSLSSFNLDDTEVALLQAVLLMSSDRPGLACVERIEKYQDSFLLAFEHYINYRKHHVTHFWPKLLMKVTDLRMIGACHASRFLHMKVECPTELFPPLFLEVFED

C/C=C\c1ccc(OC)cc1
inactive: activity change, negative = cytotoxicity [1] -7.43% | caspase-3 activation [2] -0.717% | Potency [3] | Potency [4] | Potency [5] | Potency [6] | Potency [7] | Potency [8] | Potency [9] | Potency [10] | Potency [11] | Potency [12] | Potency [13] | Potency [14] | Potency [15] | Potency [16] | outcome [17] | max response [18] 3.92% | Potency [19] | max response [20] -0.534%

Cc1ccc([N+](=O)[O-])c(C)c1
inactive: activity change, negative = cytotoxicity [1] -0.903% | caspase-3 activation [2] 0.882% | Potency [3] | Potency [4] | Potency [5] | Potency [6] | Potency [7] | Potency [8] | Potency [9] | Potency [10] | Potency [11] | Potency [12] | Potency [13] | Potency [14] | Potency [15] | Potency [16] | outcome [17] | max response [18] -1.42% and 0.976% | Potency [19] | max response [20] -3.32% and -3.26%

CCCCCCCCCCCCCCC1CO1 (stereo not drawn)
inactive: activity change, negative = cytotoxicity [1] -7.28% | caspase-3 activation [2] 0.846% | Potency [3] | Potency [4] | Potency [5] | Potency [6] | Potency [7] | Potency [8] | Potency [9] | Potency [10] | Potency [11] | Potency [12] | Potency [13] | Potency [14] | Potency [15] | Potency [16] | outcome [17] | max response [18] 5.21% and -18.5% | Potency [19] | max response [20] -2.08% and 0.668%

CC1=CC(C)(C)Nc2ccccc21
inactive: activity change, negative = cytotoxicity [1] -6.6% and -0.974% | caspase-3 activation [2] -0.184% and 0.591% | Potency [3] | Potency [4] | Potency [5] | Potency [6] | Potency [7] | Potency [8] | Potency [9] | Potency [10] | Potency [11] | Potency [12] | Potency [13] | Potency [14] | Potency [15] | Potency [16] | outcome [17] | max response [18] 7.64% and -0.906% | Potency [19] | max response [20] 0.655% and 4.88%

NC1=NC(S)C2N=CN=C2N1 (stereo not drawn)
inactive: outcome [17] | max response [18] 2.23% | Potency [19]
active: Potency [5] 7.94 µM | Potency [6] 12.6 µM | Potency [7] 10 µM | Potency [8] 15.8 µM | Potency [9] 10 µM | Potency [10] 3.16 µM | Potency [13] 15.8 µM | Potency [15] 12.6 µM | Potency [16] 10 µM | Potency [20] 5.01 µM

c1ccc2c(c1)[nH]c1ccccc12
inactive: activity change, negative = cytotoxicity [1] -10.3% | caspase-3 activation [2] 0.344% | Potency [3] | Potency [4] | Potency [5] | Potency [6] | Potency [7] | Potency [8] | Potency [9] | Potency [10] | Potency [11] | Potency [12] | Potency [13] | Potency [14] | Potency [15] | Potency [16] | outcome [17] | max response [18] 0.549% and -19.1% | Potency [19] | max response [20] -11% and -21.8%

CCC(O)OC(O)CC (stereo not drawn)
inactive: activity change, negative = cytotoxicity [1] -7.55% and -1.85% | caspase-3 activation [2] 0.389% and 0.685% | Potency [3] | Potency [4] | Potency [5] | Potency [6] | Potency [7] | Potency [8] | Potency [9] | Potency [10] | Potency [11] | Potency [12] | Potency [13] | Potency [14] | Potency [15] | Potency [16] | outcome [17] | max response [18] -3.68% and -1.43% | Potency [19] | max response [20] 1.91% [middle of 4 runs]

CCCN(CCC)C(=O)SCC
inactive: activity change, negative = cytotoxicity [1] 6.23% | caspase-3 activation [2] 2.52% | Potency [3] | Potency [4] | Potency [5] | Potency [6] | Potency [7] | Potency [8] | Potency [9] | Potency [10] | Potency [11] | Potency [12] | Potency [13] | Potency [14] | Potency [15] | Potency [16] | outcome [17] | max response [18] 13.3% and -9.15% | Potency [19] | max response [20] -4.11% and 2.96%

— PubChem BioAssay (NCATS)
